According to PubChem BioAssay (NCATS):
Records with an inconclusive call do not appear. Active and inactive are the calls of the source. Unless noted, the call rests on the fitted dose curve; in most records, active means well fitted curve in the direction sought with a large enough effect; inconclusive means small, poorly fitted or top-dose-only effect, or another doubt; inactive means no such curve, though single readings can be large; an effect the other way counts as inactive or inconclusive.

What was measured:
[1] = biological target: ATP-dependent DNA helicase Q1 (Homo sapiens) (UniProt P46063); experiment: qHTS Validation Assay for Inhibitors of RecQ-Like Dna Helicase 1 (RECQ1) (AID 2353)
Summary of the method: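 50 nM RECQ1T1 preincubated 15 min with compound in Tris pH 8.0 buffer with MgCl2, DTT, Tween-20 and 2.5 ug/ml poly(dI-dC); started with 200 nM TAMRA/BHQ-2 forked duplex and 2 mM ATP. Unwinding read as fluorescence (525/598 nm), two reads 2 h apart.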

[2] = biological target: RecQ-like DNA helicase BLM (Homo sapiens) (UniProt P54132); experiment: qHTS Validation Assay for Inhibitors of Bloom's syndrome helicase (BLM) (AID 2364)
Summary of the method: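 BLM 50 nM in 25 mM Tris-HCl pH 8.0, 5 mM NaCl, 2 mM MgCl2, 1 mM DTT, 0.01% Tween-20, 2.5 ug/ml poly(dI-dC); 15 min cpd preinc, RT. Start: 200 nM forked DNA + 2 mM ATP (final). TAMRA read, 2 reads 2 h apart.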

[3] = Cytometric Cell-Based qHTS for Inhibitors of the mTORC1 Signaling Pathway in MEF (Tsc2-/-, p53-/-) Cells (AID 2660);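 further: percent of cells above a phospho-rpS6 to PI ratio cutoff in each well; series mostly up to about 38 µM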
Summary of the method: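 Readout: Alexa-488 phospho-rpS6 (Ser235/236) intensity divided by PI intensity, thresholded against 7.5 nM rapamycin wells and reported as % positive cells. PI cell count served as the viability measure. Compound exposure was 24 hrs at 37 degree Celsius.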

[4] = High Content Imaging Cell-Based qHTS for Inhibitors of the mTORC1 Signaling Pathway in MEF (Tsc2-/-, p53-/-) Cells (AID 2666);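 further: percent of cells scored positive for phospho-rpS6 Ser235/236 immunostaining by imaging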
Summary of the method: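 Read-out: % positive cells per well, with thresholds from highest- and lowest-signal wells, based on phospho-rpS6 (Ser235/236) intensity normalized to Hoechst nuclear stain. Cells: Tsc2-/-, p53-/- MEFs carrying empty vector; compound 24 hrs, 37 degree Celsius.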

[5] = Cytometry Cell-Based qHTS for Inhibitors of the mTORC1 Signaling Pathway in MEF cells (AID 2668);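 further: Tsc2-/- p53-/- mouse embryonic fibroblasts stably re-expressing wild-type Tsc2; percent cells positive for phospho-rpS6 Ser235/236 relative to propidium iodide stain; series mostly up to about 38 µM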
Summary of the method: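 Tsc2-/-, p53-/- MEFs re-expressing WT Tsc2; cpd 24 hrs, 37 degree Celsius; PFA fix, Alexa-488 p-rpS6 (Ser235/236) Ab 2 hrs RT, PI counterstain; Acumen 488nm scan; p-S6/PI ratio → % positive cells; PI count = viability.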

[6] = Validation screen for small molecules that induce DNA re-replication in MCF 10A normal breast cells (AID 463097); further: nearly all actives have a fitted effect of over 60% in size
Summary of the method: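 Image-based qHTS: normal breast cells are incubated with compound for 48 hr, stained with Hoechst, and scanned for total nuclear fluorescence. Compounds raising the fraction of nuclei with elevated DNA content count as re-replication inducers.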

[7] = biological target: Ubiquitin carboxyl-terminal hydrolase 2 (Homo sapiens) (UniProt O75604); experiment: qHTS Validation Assay for Inhibitors of Ubiquitin-specific Protease USP2a Using CHOP2 as the Reporter (AID 463106)
Summary of the method: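 USP2 core (10nM final) was preincubated with compound for 30min at RT in 20mM Tris-HCl pH 8.0, 2mM CaCl2, 2mM beta-mercaptoethanol, 0.05% CHAPS. Ub-CHOP2 and reporter substrate (25nM each) were added, and fluorescence (Ex 485/Em 531nm) was read after 60min.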

[8] = biological target: DNA polymerase III PolC-type (Bacillus subtilis (strain 168)) (UniProt P13267); experiment: qHTS Validation Assay for the Inhibitors of DNA Replication in Gram-Positive Bacteria (AID 485295);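 further: reconstituted holoenzyme with PolC plus beta clamp SSB and primase; PicoGreen fluorescence of double-stranded DNA made on primed circular M13 template; series mostly up to about 57 µM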
Summary of the method: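 First, compound is mixed with the reconstituted replication complex and held at room temperature. Next, circular single-stranded M13Gori with nucleotides starts synthesis. Finally, PicoGreen in EDTA halts the reaction and stains double-stranded product for fluorescence reading.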

[9] = biological target: Tumor susceptibility gene 101 protein (Homo sapiens) (UniProt Q99816); experiment: qHTS Validation Assay for Iinhibitors of HIV-1 Budding by Blocking the Interaction of PTAP/TSG101 (AID 485342; calls by dose curve)
Summary of the method: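 Binding of a FITC-tagged PTAP-motif peptide (50 nM) to the Tsg101 binding domain (10 uM) is monitored by fluorescence polarization. Compounds are pin-delivered before peptide addition, and incubation runs 20 min at room temperature.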

[10] = qHTS Validation Assay to Find Inhibitors of Chronic Active B-Cell Receptor Signaling (AID 485345; active means well fitted curve in the direction sought with a large enough effect in the main read-out, with a control signal flat, not every such curve was filed as active)
Summary of the method: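 TMD8 ABC-DLBCL cells with dox-inducible green luciferase–IκBα fusion and red native luciferase; compounds 46 uM–3 nM, 4 h at 37C with doxycycline in 0.5% FBS IMDM. Green/red ratio normalized to basal and 10 uM MG-132.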

[11] = biological target: Beta-2 adrenergic receptor (Homo sapiens) (UniProt P07550); experiment: qHTS validation assay of beta-arrestin-biased ligands of beta2-adrenergic receptor (AID 485366)
Summary of the method: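 Tango cells (recombinant beta2-AR with recombinant beta-arrestin; recruitment releases tTA driving luciferase) were treated with compounds titrated up to 46 microM for 18 hr at 37 degrees C. Luminescence gave %Activity, and concentration-response curves were curve-classified.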

[12] = Quantitative high throughput screen for delayed death inhibitors of the malarial parasite plastid, 96 hour incubation (AID 488745);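 further: luciferase-expressing P. falciparum in erythrocytes at 2% hematocrit and 0.1% parasitemia; series mostly up to about 29 µM; nearly all actives have a fitted effect of over 70% in size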
Summary of the method: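 Growth of reporter-bearing P. falciparum in red cells is measured after 96 h with compound, covering two erythrocytic cycles. Luminescence from the integrated luciferase serves as the growth signal.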

[13] = Quantitative high throughput screen for delayed death inhibitors of the malarial parasite plastid, 48 hour incubation (AID 488752); further: nearly all actives have a fitted effect of over 65% in size
Summary of the method: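 One parasite generation (48 h, 37 C, 5% CO2) of luciferase-reporter P. falciparum in erythrocytes is run with test compound; decreased luminescence indicates inhibited growth.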

[14] = biological target: Thioredoxin reductase 1, cytoplasmic (Rattus norvegicus) (UniProt O89049); experiment: qHTS Assay for Substrates of Mammalian Selenoprotein Thioredoxin Reductase 1 (TrxR1) (AID 488772);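 further: NADPH fluorescence in the first read after selenite addition and not the 8 min delta; series mostly up to about 57 µM; a drop in NADPH fluorescence below the no-compound background marks a TrxR1 substrate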
Summary of the method: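 Quantitative HTS in Tris-HCl buffer at pH 7.5 with EDTA and Tween-20, using rat TrxR1, 400 uM NADPH and 400 uM selenite (final). A fall in initial NADPH fluorescence relative to background marked substrate behaviour.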

[15] = biological target: Thioredoxin reductase 1, cytoplasmic (Rattus norvegicus) (UniProt O89049); experiment: qHTS Assay for Inhibitors of Mammalian Selenoprotein Thioredoxin Reductase 1 (TrxR1) (AID 488773); conditions: Potency: inhibition;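 further: drop in NADPH fluorescence over an 8 min run after selenite addition; series mostly up to about 57 µM; nearly all actives have a fitted effect of over 40% in size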
Summary of the method: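 Steps: enzyme (90 nM) plus NADPH (400 uM final), 5 min at ~22 deg C; compound added, 15 min; selenite (400 uM final) added; fluorescence followed for 8 min. Concentration-response curves derived from the normalized delta values.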

[16] = biological target: M-phase phosphoprotein 8 (Homo sapiens) (UniProt Q99549); experiment: qHTS Validation Assay for Inhibitors for MPP8 Chromodomain Interactions with Methylated Histone Tails (AID 488949);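 further: 50 nM MPP8 with 50 nM peptide preformed then compounds added for 30 min; AlphaScreen signal from MPP8 chromodomain bound to biotinylated H3K9me3 peptide; top concentration of the series differs between compounds; nearly all actives have a fitted effect of over 55% in size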
Summary of the method: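 50 nM MPP8 + 50 nM b-H3K9me3 peptide, PBS pH 7.4/0.01% Tween-20, 30 min RT; + cpd 30 min RT; + AlphaScreen donor/Ni-chelate acceptor beads 10 ug/mL final, 30 min dark; luminescence read.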

[17] = biological target: Methanococcus maripaludis chaperonin (MmCpn) (UniProt Q6LX38); experiment: High-Throughput Screening for Modulators of Cytosolic Chaperonin Activity: MmCpn Primary Screen (AID 488978);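 further: 50 nM MmCpn enzyme hydrolysing 30 µM ATP at 37 °C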
Summary of the method: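 Steps: chaperonin 50 nM final; add compound, 5 min RT; start with ATP, 30 uM final; hold 10 min at 37C; add ADP Transcreener HTRF reagent, 5 min; read ex 320, em 590 and 665 nm.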

[18] = biological target: ATP-dependent 6-phosphofructokinase (Trypanosoma brucei brucei) (UniProt O15648); experiment: qHTS Validation Assay to Find Inhibitors of T. brucei phosphofructokinase (AID 485368)
Summary of the method: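 Compounds (up to 57 uM, titration series) were pinned into substrate buffer, then 1.25 nM PFK added; after 45 min at room temperature, ADP product was quantified by ADP-Glo luminescence and concentration-response curves fitted.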

[19] = biological target: Flap endonuclease 1 (Homo sapiens) (UniProt P39748); experiment: qHTS Validation Assay for the Inhibitors of Human Flap endonuclease 1 (FEN1) (AID 488816)
Summary of the method: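 FEN1, dispensed as a 10 nM reagent, was preincubated with pin-transferred compounds for 15 min at room temperature before substrate was added (50 nM final). Plates were read at 0 and 15 min, and a four-parameter Hill equation was fitted to the concentration-response data.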

[20] = biological target: Chromobox protein homolog 1 (Homo sapiens) (UniProt P83916); experiment: qHTS Validation Assay for Inhibitors of HP1-beta Chromodomain Interactions with Methylated Histone Tails (AID 488953);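 further: loss of AlphaScreen luminescence from HP1-beta binding biotinylated H3K9me3 peptide; series mostly up to about 110 µM; nearly all actives have a fitted effect of over 50% in size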
Summary of the method: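 Measured as loss of AlphaScreen luminescence from streptavidin donor and nickel acceptor beads (10 ug/mL final) bridging HP1-beta and biotin-H3(1-18)K9me3, each 50 nM. Compounds met the preassembled complex for 30 min at RT.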

Measured: Potency

Chain of Chromobox protein homolog 1 (Homo sapiens) (P83916 whole entry, looked up): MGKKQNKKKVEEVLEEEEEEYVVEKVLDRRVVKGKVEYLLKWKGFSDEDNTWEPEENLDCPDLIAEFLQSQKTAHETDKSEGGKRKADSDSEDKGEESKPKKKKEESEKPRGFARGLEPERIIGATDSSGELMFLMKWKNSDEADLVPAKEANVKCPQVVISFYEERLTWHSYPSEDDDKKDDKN
Chain of RecQ-like DNA helicase BLM (Homo sapiens) (P54132 whole entry, looked up): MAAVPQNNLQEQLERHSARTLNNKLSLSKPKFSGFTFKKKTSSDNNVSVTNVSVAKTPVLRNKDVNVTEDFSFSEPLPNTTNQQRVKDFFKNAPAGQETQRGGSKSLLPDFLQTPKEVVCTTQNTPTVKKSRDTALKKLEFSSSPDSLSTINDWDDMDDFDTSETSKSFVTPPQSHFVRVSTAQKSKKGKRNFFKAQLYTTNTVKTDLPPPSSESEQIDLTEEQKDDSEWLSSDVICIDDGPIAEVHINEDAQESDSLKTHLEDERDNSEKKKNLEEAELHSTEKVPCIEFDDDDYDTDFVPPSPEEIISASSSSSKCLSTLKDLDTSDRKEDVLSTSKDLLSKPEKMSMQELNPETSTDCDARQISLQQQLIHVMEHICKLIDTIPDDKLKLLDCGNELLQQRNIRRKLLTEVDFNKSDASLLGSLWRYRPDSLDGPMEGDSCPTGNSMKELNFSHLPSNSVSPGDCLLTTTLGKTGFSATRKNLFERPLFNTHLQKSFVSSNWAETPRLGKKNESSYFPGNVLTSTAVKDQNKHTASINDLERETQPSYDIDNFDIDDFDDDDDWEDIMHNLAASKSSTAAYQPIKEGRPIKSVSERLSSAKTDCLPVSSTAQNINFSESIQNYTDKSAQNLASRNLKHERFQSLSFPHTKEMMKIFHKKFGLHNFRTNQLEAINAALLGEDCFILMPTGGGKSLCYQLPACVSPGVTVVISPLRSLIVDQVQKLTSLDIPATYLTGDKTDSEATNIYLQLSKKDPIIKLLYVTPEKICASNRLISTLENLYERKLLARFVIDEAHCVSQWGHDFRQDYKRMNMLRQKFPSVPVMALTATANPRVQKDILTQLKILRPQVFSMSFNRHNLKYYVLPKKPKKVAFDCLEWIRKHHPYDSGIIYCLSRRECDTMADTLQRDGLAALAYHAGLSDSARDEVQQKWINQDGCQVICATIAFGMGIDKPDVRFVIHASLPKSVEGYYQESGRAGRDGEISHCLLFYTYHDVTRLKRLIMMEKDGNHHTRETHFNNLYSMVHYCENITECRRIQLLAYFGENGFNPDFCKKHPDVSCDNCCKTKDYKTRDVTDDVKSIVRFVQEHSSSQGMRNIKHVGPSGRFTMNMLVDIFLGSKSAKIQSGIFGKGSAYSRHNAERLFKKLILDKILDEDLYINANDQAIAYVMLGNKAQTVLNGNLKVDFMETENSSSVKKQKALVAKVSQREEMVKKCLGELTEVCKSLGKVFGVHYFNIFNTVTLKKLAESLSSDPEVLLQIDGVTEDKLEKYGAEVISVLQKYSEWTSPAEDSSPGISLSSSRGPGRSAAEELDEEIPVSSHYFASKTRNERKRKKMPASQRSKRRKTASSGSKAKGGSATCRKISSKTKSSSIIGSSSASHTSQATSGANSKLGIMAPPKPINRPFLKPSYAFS
Chain of ATP-dependent 6-phosphofructokinase (Trypanosoma brucei brucei) (O15648 whole entry, looked up): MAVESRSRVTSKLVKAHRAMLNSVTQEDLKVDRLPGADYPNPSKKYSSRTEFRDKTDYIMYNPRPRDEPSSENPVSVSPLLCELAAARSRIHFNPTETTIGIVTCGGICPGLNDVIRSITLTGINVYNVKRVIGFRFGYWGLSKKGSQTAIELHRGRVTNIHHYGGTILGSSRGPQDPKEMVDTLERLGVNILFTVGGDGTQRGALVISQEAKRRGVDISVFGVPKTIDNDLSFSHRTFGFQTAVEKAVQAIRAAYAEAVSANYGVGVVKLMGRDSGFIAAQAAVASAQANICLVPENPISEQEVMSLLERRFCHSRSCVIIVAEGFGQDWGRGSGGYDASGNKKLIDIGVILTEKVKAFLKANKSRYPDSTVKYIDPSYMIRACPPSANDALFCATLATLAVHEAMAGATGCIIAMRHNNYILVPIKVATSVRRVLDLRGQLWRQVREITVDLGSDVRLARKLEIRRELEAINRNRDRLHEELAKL
Chain of M-phase phosphoprotein 8 (Homo sapiens) (Q99549 whole entry, looked up): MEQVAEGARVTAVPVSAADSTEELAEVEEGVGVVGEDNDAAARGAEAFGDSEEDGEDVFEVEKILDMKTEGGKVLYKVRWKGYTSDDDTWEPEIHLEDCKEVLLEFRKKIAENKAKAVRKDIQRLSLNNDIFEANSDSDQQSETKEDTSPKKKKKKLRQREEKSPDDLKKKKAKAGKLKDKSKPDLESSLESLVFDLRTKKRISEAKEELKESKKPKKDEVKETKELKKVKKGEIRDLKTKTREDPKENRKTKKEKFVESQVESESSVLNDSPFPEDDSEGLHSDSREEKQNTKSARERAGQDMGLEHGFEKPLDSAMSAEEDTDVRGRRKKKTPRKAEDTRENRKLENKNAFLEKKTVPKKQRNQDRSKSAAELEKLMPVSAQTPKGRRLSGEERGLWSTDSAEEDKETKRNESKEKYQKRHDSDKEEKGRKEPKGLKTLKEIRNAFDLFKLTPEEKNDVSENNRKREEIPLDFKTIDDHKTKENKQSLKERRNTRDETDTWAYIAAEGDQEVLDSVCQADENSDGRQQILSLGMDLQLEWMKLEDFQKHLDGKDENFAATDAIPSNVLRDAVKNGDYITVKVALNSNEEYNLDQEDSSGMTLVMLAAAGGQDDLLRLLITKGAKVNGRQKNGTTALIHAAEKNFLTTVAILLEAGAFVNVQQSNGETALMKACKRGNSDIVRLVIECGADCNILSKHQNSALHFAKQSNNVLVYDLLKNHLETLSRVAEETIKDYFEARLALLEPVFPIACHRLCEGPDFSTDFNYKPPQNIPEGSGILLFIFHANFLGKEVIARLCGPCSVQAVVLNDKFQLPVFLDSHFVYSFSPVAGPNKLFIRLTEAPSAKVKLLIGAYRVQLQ
Chain of Thioredoxin reductase 1, cytoplasmic (Rattus norvegicus) (O89049 whole entry, looked up): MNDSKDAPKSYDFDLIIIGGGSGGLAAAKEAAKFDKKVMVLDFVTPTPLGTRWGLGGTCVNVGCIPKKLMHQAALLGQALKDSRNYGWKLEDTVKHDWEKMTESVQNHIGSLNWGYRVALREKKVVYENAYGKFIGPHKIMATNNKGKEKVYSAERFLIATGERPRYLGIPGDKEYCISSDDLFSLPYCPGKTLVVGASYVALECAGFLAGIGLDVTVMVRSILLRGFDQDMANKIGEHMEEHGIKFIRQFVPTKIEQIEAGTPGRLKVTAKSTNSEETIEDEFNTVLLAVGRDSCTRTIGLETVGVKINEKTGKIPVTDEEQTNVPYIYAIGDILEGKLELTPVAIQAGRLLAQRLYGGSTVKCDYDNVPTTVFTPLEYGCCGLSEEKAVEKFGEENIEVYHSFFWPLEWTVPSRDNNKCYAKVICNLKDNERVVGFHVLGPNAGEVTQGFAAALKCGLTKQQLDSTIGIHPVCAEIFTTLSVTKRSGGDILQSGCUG
Chain of Flap endonuclease 1 (Homo sapiens) (P39748 whole entry, looked up): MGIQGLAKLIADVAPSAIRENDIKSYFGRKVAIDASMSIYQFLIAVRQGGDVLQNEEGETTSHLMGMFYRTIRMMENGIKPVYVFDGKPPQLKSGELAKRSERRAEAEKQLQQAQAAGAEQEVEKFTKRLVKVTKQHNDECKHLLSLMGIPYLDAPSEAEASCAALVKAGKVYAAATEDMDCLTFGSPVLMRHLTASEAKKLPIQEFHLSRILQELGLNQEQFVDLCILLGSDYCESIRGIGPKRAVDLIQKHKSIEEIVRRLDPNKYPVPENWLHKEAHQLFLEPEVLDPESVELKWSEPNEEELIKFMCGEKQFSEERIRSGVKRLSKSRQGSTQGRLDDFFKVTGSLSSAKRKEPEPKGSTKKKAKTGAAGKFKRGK
Chain of ATP-dependent DNA helicase Q1 (Homo sapiens) (P46063 whole entry, looked up): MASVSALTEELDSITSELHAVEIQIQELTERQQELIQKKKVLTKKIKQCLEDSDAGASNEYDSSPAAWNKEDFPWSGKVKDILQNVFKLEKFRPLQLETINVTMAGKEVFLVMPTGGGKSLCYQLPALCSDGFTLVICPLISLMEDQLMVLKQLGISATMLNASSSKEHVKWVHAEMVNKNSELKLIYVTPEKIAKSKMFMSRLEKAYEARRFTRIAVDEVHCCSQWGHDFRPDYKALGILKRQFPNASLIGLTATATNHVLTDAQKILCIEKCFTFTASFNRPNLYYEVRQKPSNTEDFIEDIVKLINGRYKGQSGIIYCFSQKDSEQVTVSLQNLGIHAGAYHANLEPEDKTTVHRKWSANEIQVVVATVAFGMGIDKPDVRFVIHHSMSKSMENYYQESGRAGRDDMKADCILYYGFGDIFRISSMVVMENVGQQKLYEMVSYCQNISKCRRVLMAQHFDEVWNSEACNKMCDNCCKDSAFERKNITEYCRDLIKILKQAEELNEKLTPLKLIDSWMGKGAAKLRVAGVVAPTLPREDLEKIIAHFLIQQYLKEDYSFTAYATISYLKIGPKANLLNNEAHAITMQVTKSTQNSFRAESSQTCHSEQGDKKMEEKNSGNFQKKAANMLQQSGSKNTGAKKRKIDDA
Chain of Beta-2 adrenergic receptor (Homo sapiens) (P07550 whole entry, looked up): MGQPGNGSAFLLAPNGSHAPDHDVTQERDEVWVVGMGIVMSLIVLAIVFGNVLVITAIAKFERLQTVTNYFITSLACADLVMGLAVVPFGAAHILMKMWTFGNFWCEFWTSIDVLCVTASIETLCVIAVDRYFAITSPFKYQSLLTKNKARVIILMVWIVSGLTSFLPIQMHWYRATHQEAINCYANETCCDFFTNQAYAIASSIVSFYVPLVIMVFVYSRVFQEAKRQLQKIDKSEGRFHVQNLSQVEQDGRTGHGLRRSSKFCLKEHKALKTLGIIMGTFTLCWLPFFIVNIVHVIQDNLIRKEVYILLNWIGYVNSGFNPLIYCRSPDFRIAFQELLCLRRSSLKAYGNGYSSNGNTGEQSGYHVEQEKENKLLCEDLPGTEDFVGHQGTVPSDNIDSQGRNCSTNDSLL

NC(N)=NCCC[C@H](N)C(=O)O
not listed: [18] | [19] | [20]
inactive: all other assays above

CCCCCCCCCCCCCCCC(=O)NCCO
not listed: [12]
inactive: all other assays above

CCN(CC)CCNC(=O)c1cc(Cl)c(N)cc1OC
inactive: all assays above

NC(=O)c1ncn([C@@H]2O[C@H](CO)[C@@H](O)[C@H]2O)n1
not listed: [12] | [19]
inactive: all other assays above

N=c1c[n+](N2CCOCC2)[n-]o1
not listed: [15]
inactive: all other assays above

CN(C)CCCN1c2ccccc2CCc2ccccc21
inactive: [1] | [2] | [3] | [4] | [6] | [8] | [9] | [10] | [11] | [12] | [17]
